The structures appear in SMILES notation. In all, about 1,200 compounds went through this assay and about 210 (18%) were called active. A selection follows. A number with no mark means an inactive call. No stated cut-off is given here; in the data, active means inhibition above about 30%; inactive means the rest.

This test can be described thus: fluorescence readout artefact check – biochemical, HTRF, uHTS, artefact control for SUMOylation inhibitor project, confirmation (AID 2069). Conditions: HTRF interference counterscreen, at 35 µM, hits give high values. In general terms: Time-resolved FRET reads energy transfer from a long-lived donor to a nearby acceptor.
`O=C1c2ccccc2C(=O)C12OC2c1ccc(Cl)cc1` (stereo not drawn): the inhibition was 4.4%.

On to `Cc1ccc(-c2[nH]ncc2/C=N/n2c(C)nc3ccccc3c2=O)cc1`, for which the inhibition was -0.85%. For `C/C(=N\NC(=O)CNc1cccc2ccccc12)c1ccccc1`, the inhibition was 18%.

As to `COc1cc([N+](=O)[O-])cc(/C=N/NC(=O)CC#N)c1O`, the inhibition is 21.6%. Take `Cc1ccc(C(=O)N[C@H](C(=O)Nc2cc(Cl)cc(Cl)c2)C(C)C)cc1`: the inhibition is 3.15%. `COc1cc2c(ccc3cc(OC)c(OC)c(O)c32)cc1O`: the inhibition is 24.2%.

`O=C(O)CN1C(=O)/C(=C\c2cc([N+](=O)[O-])ccc2OCc2ccccc2Cl)SC1=S`: the inhibition was 8.45%.

Turning to `Oc1cccc2c(NC(=S)Nc3ccc(SC(F)F)cc3)cccc12`, the inhibition is -6.1%. `CN(C(=S)Nc1cccnc1)c1ccc(O)cc1`: the inhibition is 5.3%. As for `COc1ccc(NC(=O)CN2C(=O)S/C(=C/c3cccn3-c3ccc(C(=O)O)cc3)C2=O)cc1`, the inhibition was 8%. For the molecule `NC1=NC(=O)/C(=C\c2ccco2)S1`, the inhibition was 16.6%. With `CC(C)C(=O)Nc1cccc(C(=O)NCc2ccc3c(c2)OCO3)c1` the figure was -4.7%.

As to `COc1cc2c(C#N)c(N3CCN(c4ccccc4OC)CC3)nc(N)c2c(N)n1`, the inhibition is 16.6%. In the case of `Cc1ccccc1NC(=O)CN1C(=O)S/C(=C\c2ccc(-c3cc(C(=O)O)ccc3C)o2)C1=O`, the inhibition is 28.9%.

Consider `Cc1c(NC(=S)N/N=C/c2cc([N+](=O)[O-])ccc2O)c(=O)n(-c2ccccc2)n1C`, for which the inhibition was 11.2%. With `O=C1C=C(O)CC(c2ccco2)C1` (stereo not drawn) the figure was 5.85%; with `C=CCn1c(N)c(C(=O)NCC2CCCO2)c2nc3ccccc3nc21` (stereo not drawn), 42.5% (active). On to `CC(=O)c1ccc(-c2ccc(/C=C(/Sc3n[nH]c(C)n3)C(=O)O)o2)cc1`, for which the inhibition is -9.75%. For `O=C(CNc1ccc2ccccc2c1)N/N=C/c1cc2ccccc2nc1Cl`, the inhibition was 2.4%. As for `Cc1nn2c3c(cnc2c1-c1ccc(Cl)cc1)C(=O)CC(c1ccco1)C3` (stereo not drawn), the inhibition is -0.9%. In the case of `CN1C(=O)c2cccc3c(S(=O)(=O)NCCc4ccccc4)ccc1c23`, the inhibition was 45% (active). Take `COc1cc(C)c2c(c1C=O)Oc1c(c(C)c(O)c3c1C(O)OC3=O)OC2=O` (stereo not drawn): the inhibition was 12.4%. With `O=c1[nH]cc(I)cc1I` the figure was -3.65%; with `CCOC(=O)c1c(NC(=O)c2ccco2)n(C2CCCCC2)c2nc3ccccc3nc12`, 21.2%. To `CC(=O)C1C(=O)C=C(c2ccco2)CC1c1ccccc1` (stereo not drawn) belongs 0.4%.

As to `N#CC1=C(SCC(=O)NC23CC4CC(CC(C4)C2)C3)NC(=O)C(C#N)C12CCCCC2` (stereo not drawn), the inhibition was 4.6%. Consider `Oc1ccc2ccccc2c1C=Nc1ccc(Cl)cn1`, for which the inhibition was 37.1% (active).

On to `CCOC(=O)N1CCN(C2=C(NS(=O)(=O)c3ccc(C)cc3)C(=O)c3ccccc3C2=O)CC1`, for which the inhibition was -12.7%. With `O=C1N(c2ccc(Cl)c(Cl)c2)CN(Cc2ccccc2)CN1n1cnnc1` the figure was 13.3%; with `O=C(N/N=C/c1ccc(-c2ccc(Cl)c(C(=O)O)c2)o1)c1cc2c(ccc3ccccc32)o1`, 50.7% (active); with `N=c1c(S(=O)(=O)c2ccc(Br)cc2)cc2c(=O)n3ccccc3nc2n1Cc1ccco1`, -13.2%. To `CCc1ccc2c(c1)c1nc(C)sc1n2CC` belongs 0.45%; to `CCCCn1c(=O)[nH]c(=O)c2c1nc(-c1ccc(-c3ccc(F)cc3)o1)n2C`, 21.7%. Consider `Oc1ccc(/C=N/Nc2cc(N3CCCC3)nc(N3CCCC3)n2)cc1O`, for which the inhibition was 42.8% (active). To `CC1=NN(c2ccc(F)cc2)C(=O)C1C(c1cccc(O)c1)c1c(C)[nH]n(-c2ccc(F)cc2)c1=O` (stereo not drawn) belongs -9.8%. Regarding `Cc1ccc(Nc2nc(=O)c3cc([N+](=O)[O-])ccc3s2)cc1`, the inhibition was 5.9%. With `CN(C)S(=O)(=O)c1cc(NC(=O)CNCc2ccccc2)ccc1Cl` the figure was -6%; with `CC(=O)Oc1ccc2c(C)c(CC(C)O)c(=O)oc2c1` (stereo not drawn), 42.2% (active); with `Cc1[nH][nH]c(=O)c1C(c1c(C)[nH][nH]c1=O)c1cn(Cc2ccc(F)cc2)c2ccccc12`, -43.9%. To `C=CCn1c(NC(=O)c2ccccc2Cl)c(C#N)c2nc3ccccc3nc21` belongs 28.9%; to `CC(=O)Oc1ccc2cc(-c3nc4ccccc4n3C)c(=O)oc2c1`, 38.6% (active); to `COCCn1c(N)c(C(=O)NCC2CCCO2)c2nc3ccccc3nc21` (stereo not drawn), 42.4% (active). With `CN(C)/C=N/c1nc2nccc(-c3cccnc3)n2n1` the figure was 49.2% (active); with `CN(C)c1cccc2c(S(=O)(=O)Nc3ccccn3)cccc12`, 20%.

In the case of `NC(=O)CC(NC(=O)Cc1ccc(Br)cc1)c1ccc(NCCc2ccccc2F)c([N+](=O)[O-])c1` (stereo not drawn), the inhibition was 5.95%. With `O=C(CNc1cccc2ccccc12)c1ccc([N+](=O)[O-])cc1` the figure was -2.7%; with `Cn1c2ccccc2c(=O)n2c(=O)c3ccccc3cc12`, 8.7%. To `CCc1cc2c(=O)c(Oc3ccccc3F)c(C)oc2c(CN(C)C)c1O` belongs 62.9% (active); to `CC1=NN(c2ccc(C)cc2C)C(=O)C1C(c1cccc(O)c1)C1C(=O)N(c2ccc(C)cc2C)N=C1C` (stereo not drawn), -2.1%. For `O=C(NCc1ccccc1)Nc1cccn(Cc2ccccc2)c1=O`, the inhibition is -6.8%. To `Nc1c(C(=O)Nc2ccccc2)sc2nc(-c3ccco3)ccc12` belongs 50.1% (active); to `CCOc1ccccc1CNc1ccc(O)cc1`, -10.2%; to `Cc1ccc(NC(=O)Cn2nc(C(=O)Nc3ccc(C)cc3)ccc2=O)cc1`, 4.7%. With `O=C(Nc1ccccc1O)c1cc(S(=O)(=O)N2CCOCC2)c(Cl)cc1Cl`, the inhibition is 10.6%. On to `Cc1cc(C)cc(NC(=S)Nc2cccc3cnccc23)c1`, for which the inhibition was -5.7%.

In the case of `COc1ccc(C(c2c(C)[nH]n(-c3ccccc3)c2=O)c2c(C)[nH]n(-c3ccccc3)c2=O)cc1OC`, the inhibition is 13.3%.

`CCCc1cc(=O)oc2cc(OCC(=O)Nc3ccc(S(N)(=O)=O)cc3)ccc12`: the inhibition was 21.4%. Take `Cc1onc(-c2ccccc2Cl)c1C(=O)NCc1ccco1`: the inhibition was 11.2%. As to `Cc1cccc(C(=O)NC2C(=O)NNC2c2ccc(Cl)cc2)c1` (stereo not drawn), the inhibition was -5.5%. To `O=C(Nc1ccc2nc(-c3ccco3)c(-c3ccco3)nc2c1)N1CCN(c2ccccn2)CC1` belongs 12.2%; to `O=c1oc(-c2cccs2)nc2sc3c(c12)CCC3`, 40.5% (active). To `CCOc1cc(NC(=S)NCc2ccco2)c(OCC)cc1NC(=O)CC` belongs -7.1%; to `Nc1c(N2CCOCC2)cc(Cl)c2nonc12`, 3%. With `O=C(Nc1ccccc1-c1nc2ccccc2s1)c1cccnc1Cl` the figure was 64% (active).

Turning to `O=C(NCCc1ccccc1)c1ccc2nc(-c3ccco3)c(-c3ccco3)nc2c1`, the inhibition is 12.2%.

As to `CN(C)c1cccc2cccc(N(C)C)c12`, the inhibition is 13.3%. With `Nc1ccccc1NC1=CC(=O)CC(c2ccco2)C1` (stereo not drawn) the figure was 16.8%; with `O=C(Nc1ccccc1F)Nc1cc(S(=O)(=O)N2CCOCC2)ccc1N1CCCC1`, 6.3%; with `COc1ccccc1/C=C/C=N/NC(=O)c1cc(-c2ccco2)[nH]n1`, 1.9%.

Regarding `Cc1cc(NC(=O)CSc2nnc(Nc3ccccc3C)s2)no1`, the inhibition is -1.2%. To `CCc1ccccc1NC(=O)Nc1cccn(Cc2ccccc2F)c1=O` belongs -9.65%.

Consider `COC(=O)c1ccccc1NC1=C/C(=N\S(=O)(=O)c2cccs2)c2ccccc2C1=O`, for which the inhibition was 1.7%. To `COc1ccc2nc3cccc(OC)c3nc2c1` belongs 11.7%.

For the molecule `O=C(N/N=C/c1ccc(F)cc1)c1cc(-c2ccco2)nc2ccccc12`, the inhibition is 13%. To `CN(C)c1cc(N/N=C\c2ccccc2)nc(N(C)C)n1` belongs 22.4%; to `CCOC(=O)C1CC(=O)c2cc(OC)c(OC)cc2C1` (stereo not drawn), -1.1%; to `COc1ccc(-n2c(NC(=O)c3ccco3)c(C#N)c3nc4ccccc4nc32)cc1`, 4.15%. As for `CC(=O)Nc1cccc(NC(=S)Nc2cccc3ccccc23)c1`, the inhibition was -2.65%. For the molecule `Cc1ccc(/C=N/NC(=O)c2cccc(S(=O)(=O)Nc3cccc(Cl)c3)c2)o1`, the inhibition is 9.55%. To `CCN(CC)CCNS(=O)(=O)c1ccc2c3c(cccc13)C(=O)N2` belongs 47.2% (active); to `O=C(NCCNc1ccc2ccccc2c1)c1cccn2c(=O)c3sccc3nc12`, 5.05%; to `NC(=O)C1CCN(C2=C(NS(=O)(=O)c3ccccc3)C(=O)c3ccccc3C2=O)CC1`, -13.8%. With `CC(=O)NC1C(=O)N(CCN2CCOCC2)c2ccc(Cl)cc21` (stereo not drawn) the figure was 25.8%; with `O=S(=O)(c1ccc2nc(-c3ccco3)c(-c3ccco3)nc2c1)N1CCOCC1`, 30.4% (active); with `COCCn1c(N)c(C(=O)NCc2cccs2)c2nc3ccccc3nc21`, 28.6%. For the molecule `CC1=NN(c2ccccc2)C(=O)/C1=C/c1ccc(Cl)cc1`, the inhibition was -10.2%. Take `O=C(N/N=C/c1cc(Cl)cc([N+](=O)[O-])c1O)c1ccccc1NS(=O)(=O)c1cccs1`: the inhibition is 39.8% (active).

Turning to `O=C(/C=C/c1cccs1)Nc1scc(-c2ccccc2)c1C(=O)O`, the inhibition is 26.6%. With `CN1C(=O)c2cccc3c(S(=O)(=O)NCc4ccco4)ccc1c23` the figure was 11.9%. To `CCc1ccc2c(c1)C(NC(C)=O)C(=O)N2CCN1CCOCC1` (stereo not drawn) belongs 30.8% (active); to `Cc1cc(C)cc(Oc2coc3c(CN(C)C)c(O)ccc3c2=O)c1`, 48.2% (active).

As for `CCCCCn1c(N)c(C#N)c2nc3ccccc3nc21`, the inhibition was 16.7%. Consider `Cn1c(C(=O)N2COCC2(C)C)cc2c(=O)n3ccccc3nc21`, for which the inhibition is 55.8% (active).

As a reminder, the inhibition is the drop in the measured response relative to a control, in per cent.

Values taken from PubChem BioAssay AID2069 (Sanford-Burnham Center for Chemical Genomics, 2009).
